Source: ChEMBL document CHEMBL2218924, “A broad activity screen in support of a chemogenomic map for kinase signalling research and drug discovery” (Biochem J, 2013)

Columns and labels:
[1] = molecular target: Serine/threonine-protein kinase WNK2 (Homo sapiens) (UniProt Q9Y3S1); settings: at 10 µM
[2] = molecular target: Serine/threonine-protein kinase WNK3 (Homo sapiens) (UniProt Q9BYP7); settings: at 1 µM
[3] = molecular target: Serine/threonine-protein kinase WNK3 (Homo sapiens) (UniProt Q9BYP7); settings: at 10 µM
[4] = molecular target: Tyrosine-protein kinase Yes (Homo sapiens) (UniProt P07947); settings: at 1 µM
[5] = molecular target: Tyrosine-protein kinase Yes (Homo sapiens) (UniProt P07947); settings: at 10 µM
[6] = molecular target: Mast/stem cell growth factor receptor Kit (Homo sapiens) (UniProt P10721); settings: at 1 µM
[7] = molecular target: Mast/stem cell growth factor receptor Kit (Homo sapiens) (UniProt P10721); settings: at 10 µM
[8] = molecular target: Proto-oncogene tyrosine-protein kinase Src (Homo sapiens) (UniProt P12931); settings: at 1 µM
[9] = molecular target: Proto-oncogene tyrosine-protein kinase Src (Homo sapiens) (UniProt P12931); settings: at 10 µM
[10] = molecular target: Serine/threonine-protein kinase mTOR (Homo sapiens) (UniProt P42345); settings: at 1 µM
[11] = molecular target: Serine/threonine-protein kinase mTOR (Homo sapiens) (UniProt P42345); settings: at 10 µM
[12] = molecular target: Death-associated protein kinase 3 (Homo sapiens) (UniProt O43293); settings: at 1 µM
[13] = molecular target: Death-associated protein kinase 3 (Homo sapiens) (UniProt O43293); settings: at 10 µM
[14] = molecular target: RAF proto-oncogene serine/threonine-protein kinase (Homo sapiens) (UniProt P04049); settings: at 1 µM
Chain of RAF proto-oncogene serine/threonine-protein kinase (Homo sapiens) (P04049 whole entry): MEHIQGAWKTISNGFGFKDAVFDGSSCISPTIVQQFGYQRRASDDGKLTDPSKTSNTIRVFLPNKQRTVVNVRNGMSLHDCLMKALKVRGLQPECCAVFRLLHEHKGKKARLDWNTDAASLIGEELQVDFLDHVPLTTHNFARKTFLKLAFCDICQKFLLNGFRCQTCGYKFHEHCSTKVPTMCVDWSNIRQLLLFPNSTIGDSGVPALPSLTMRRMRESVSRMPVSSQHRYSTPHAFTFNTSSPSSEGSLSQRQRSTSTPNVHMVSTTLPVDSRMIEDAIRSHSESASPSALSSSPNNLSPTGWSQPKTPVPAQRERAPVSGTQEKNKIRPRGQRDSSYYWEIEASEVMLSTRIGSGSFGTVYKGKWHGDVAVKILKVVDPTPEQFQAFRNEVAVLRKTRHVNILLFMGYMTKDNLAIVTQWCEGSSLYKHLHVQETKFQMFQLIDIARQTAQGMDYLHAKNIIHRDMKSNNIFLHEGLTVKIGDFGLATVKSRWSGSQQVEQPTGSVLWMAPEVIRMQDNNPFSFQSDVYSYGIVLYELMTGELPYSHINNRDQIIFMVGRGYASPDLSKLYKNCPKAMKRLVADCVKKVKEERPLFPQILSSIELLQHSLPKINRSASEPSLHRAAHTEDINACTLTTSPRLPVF

[15] = molecular target: RAF proto-oncogene serine/threonine-protein kinase (Homo sapiens) (UniProt P04049); settings: at 10 µM
[16] = molecular target: Serine/threonine-protein kinase mTOR (Homo sapiens) (UniProt P42345); settings: at 10 µM; remark: listed apart in the source
[17] = molecular target: Serine/threonine-protein kinase mTOR (Homo sapiens) (UniProt P42345); settings: at 1 µM; remark: listed apart in the source
[18] = molecular target: T1, Tyrosine-protein kinase ZAP-70 (Homo sapiens) (UniProt P43403); settings: at 1 µM
T1 sequence (whole entry): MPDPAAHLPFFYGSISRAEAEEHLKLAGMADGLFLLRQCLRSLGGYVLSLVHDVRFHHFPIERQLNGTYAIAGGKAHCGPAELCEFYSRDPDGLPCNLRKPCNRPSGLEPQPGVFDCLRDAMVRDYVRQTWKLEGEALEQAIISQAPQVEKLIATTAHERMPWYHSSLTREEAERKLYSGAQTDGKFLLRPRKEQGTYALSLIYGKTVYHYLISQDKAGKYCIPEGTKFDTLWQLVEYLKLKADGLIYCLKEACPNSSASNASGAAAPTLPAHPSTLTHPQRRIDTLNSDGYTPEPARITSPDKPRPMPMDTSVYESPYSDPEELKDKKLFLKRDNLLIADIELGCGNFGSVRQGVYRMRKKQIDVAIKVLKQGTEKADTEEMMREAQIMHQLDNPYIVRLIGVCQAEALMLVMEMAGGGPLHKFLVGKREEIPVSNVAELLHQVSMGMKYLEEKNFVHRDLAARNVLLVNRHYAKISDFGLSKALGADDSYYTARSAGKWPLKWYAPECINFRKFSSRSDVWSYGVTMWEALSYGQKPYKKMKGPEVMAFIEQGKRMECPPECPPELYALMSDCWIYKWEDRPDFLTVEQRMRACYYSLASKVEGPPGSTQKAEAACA

[19] = molecular target: T2, Eukaryotic elongation factor 2 kinase (Homo sapiens) (UniProt O00418); settings: at 10 µM
T2 sequence (whole entry): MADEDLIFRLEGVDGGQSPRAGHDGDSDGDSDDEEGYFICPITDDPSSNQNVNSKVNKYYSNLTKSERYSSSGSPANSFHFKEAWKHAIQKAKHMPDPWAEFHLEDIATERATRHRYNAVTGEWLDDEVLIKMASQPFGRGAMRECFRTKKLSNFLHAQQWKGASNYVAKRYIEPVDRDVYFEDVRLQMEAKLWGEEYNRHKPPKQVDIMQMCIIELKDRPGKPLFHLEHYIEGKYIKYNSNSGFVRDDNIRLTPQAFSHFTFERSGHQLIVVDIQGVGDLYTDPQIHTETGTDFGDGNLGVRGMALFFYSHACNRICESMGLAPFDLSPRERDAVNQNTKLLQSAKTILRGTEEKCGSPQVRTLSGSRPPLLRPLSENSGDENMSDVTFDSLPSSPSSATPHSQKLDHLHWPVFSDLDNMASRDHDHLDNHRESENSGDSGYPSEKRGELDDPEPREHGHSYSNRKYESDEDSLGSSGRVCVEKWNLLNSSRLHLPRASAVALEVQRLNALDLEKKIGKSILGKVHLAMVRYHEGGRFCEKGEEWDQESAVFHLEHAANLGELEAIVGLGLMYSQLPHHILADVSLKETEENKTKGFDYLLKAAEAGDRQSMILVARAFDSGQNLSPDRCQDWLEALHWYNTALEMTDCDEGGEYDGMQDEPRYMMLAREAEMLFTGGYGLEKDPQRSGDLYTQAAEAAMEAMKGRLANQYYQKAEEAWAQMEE

Chain of Serine/threonine-protein kinase WNK3 (Homo sapiens) (Q9BYP7 whole entry): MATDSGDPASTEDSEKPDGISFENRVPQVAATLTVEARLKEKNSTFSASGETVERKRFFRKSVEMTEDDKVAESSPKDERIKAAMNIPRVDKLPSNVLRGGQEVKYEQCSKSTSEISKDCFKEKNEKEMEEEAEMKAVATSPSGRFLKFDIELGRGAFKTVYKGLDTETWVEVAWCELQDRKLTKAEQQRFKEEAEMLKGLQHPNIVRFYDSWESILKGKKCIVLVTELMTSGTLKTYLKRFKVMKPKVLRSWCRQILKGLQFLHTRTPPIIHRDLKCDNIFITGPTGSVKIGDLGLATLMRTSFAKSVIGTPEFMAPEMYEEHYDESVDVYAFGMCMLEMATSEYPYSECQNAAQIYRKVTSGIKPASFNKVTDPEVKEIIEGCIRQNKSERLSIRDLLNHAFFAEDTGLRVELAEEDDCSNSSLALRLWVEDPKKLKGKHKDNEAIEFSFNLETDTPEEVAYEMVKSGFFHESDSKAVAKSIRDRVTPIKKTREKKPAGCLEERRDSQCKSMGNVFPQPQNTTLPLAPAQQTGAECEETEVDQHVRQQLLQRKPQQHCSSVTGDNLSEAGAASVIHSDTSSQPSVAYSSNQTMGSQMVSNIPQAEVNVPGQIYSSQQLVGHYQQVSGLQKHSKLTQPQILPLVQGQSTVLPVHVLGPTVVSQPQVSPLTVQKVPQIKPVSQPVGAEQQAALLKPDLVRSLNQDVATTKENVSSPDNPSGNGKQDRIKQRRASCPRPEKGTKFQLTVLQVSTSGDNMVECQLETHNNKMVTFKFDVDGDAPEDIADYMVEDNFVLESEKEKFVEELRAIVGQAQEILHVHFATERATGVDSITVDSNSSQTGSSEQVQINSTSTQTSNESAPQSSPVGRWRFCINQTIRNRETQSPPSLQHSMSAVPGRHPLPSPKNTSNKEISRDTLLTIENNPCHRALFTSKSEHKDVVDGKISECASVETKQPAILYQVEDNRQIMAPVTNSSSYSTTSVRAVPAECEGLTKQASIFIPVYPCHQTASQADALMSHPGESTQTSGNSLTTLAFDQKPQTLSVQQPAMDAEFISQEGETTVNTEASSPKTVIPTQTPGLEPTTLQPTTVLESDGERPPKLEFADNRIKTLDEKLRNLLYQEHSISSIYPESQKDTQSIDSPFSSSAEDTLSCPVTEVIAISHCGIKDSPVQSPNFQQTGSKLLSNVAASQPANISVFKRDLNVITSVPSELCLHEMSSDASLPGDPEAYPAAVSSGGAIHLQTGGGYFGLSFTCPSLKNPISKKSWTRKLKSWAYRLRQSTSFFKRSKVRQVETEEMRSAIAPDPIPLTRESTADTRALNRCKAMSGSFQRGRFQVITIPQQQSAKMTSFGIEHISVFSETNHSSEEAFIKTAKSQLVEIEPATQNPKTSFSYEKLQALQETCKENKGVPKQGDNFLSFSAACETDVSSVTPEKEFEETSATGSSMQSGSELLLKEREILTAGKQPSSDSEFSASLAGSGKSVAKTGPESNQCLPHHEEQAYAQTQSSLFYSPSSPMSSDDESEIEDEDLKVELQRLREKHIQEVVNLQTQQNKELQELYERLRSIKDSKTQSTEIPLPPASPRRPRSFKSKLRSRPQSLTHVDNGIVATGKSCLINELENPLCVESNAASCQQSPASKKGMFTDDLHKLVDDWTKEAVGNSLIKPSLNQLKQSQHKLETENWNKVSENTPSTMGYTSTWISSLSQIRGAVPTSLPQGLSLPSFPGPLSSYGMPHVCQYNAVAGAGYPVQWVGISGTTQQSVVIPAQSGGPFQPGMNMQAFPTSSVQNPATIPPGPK
Chain of Serine/threonine-protein kinase WNK2 (Homo sapiens) (Q9Y3S1 whole entry): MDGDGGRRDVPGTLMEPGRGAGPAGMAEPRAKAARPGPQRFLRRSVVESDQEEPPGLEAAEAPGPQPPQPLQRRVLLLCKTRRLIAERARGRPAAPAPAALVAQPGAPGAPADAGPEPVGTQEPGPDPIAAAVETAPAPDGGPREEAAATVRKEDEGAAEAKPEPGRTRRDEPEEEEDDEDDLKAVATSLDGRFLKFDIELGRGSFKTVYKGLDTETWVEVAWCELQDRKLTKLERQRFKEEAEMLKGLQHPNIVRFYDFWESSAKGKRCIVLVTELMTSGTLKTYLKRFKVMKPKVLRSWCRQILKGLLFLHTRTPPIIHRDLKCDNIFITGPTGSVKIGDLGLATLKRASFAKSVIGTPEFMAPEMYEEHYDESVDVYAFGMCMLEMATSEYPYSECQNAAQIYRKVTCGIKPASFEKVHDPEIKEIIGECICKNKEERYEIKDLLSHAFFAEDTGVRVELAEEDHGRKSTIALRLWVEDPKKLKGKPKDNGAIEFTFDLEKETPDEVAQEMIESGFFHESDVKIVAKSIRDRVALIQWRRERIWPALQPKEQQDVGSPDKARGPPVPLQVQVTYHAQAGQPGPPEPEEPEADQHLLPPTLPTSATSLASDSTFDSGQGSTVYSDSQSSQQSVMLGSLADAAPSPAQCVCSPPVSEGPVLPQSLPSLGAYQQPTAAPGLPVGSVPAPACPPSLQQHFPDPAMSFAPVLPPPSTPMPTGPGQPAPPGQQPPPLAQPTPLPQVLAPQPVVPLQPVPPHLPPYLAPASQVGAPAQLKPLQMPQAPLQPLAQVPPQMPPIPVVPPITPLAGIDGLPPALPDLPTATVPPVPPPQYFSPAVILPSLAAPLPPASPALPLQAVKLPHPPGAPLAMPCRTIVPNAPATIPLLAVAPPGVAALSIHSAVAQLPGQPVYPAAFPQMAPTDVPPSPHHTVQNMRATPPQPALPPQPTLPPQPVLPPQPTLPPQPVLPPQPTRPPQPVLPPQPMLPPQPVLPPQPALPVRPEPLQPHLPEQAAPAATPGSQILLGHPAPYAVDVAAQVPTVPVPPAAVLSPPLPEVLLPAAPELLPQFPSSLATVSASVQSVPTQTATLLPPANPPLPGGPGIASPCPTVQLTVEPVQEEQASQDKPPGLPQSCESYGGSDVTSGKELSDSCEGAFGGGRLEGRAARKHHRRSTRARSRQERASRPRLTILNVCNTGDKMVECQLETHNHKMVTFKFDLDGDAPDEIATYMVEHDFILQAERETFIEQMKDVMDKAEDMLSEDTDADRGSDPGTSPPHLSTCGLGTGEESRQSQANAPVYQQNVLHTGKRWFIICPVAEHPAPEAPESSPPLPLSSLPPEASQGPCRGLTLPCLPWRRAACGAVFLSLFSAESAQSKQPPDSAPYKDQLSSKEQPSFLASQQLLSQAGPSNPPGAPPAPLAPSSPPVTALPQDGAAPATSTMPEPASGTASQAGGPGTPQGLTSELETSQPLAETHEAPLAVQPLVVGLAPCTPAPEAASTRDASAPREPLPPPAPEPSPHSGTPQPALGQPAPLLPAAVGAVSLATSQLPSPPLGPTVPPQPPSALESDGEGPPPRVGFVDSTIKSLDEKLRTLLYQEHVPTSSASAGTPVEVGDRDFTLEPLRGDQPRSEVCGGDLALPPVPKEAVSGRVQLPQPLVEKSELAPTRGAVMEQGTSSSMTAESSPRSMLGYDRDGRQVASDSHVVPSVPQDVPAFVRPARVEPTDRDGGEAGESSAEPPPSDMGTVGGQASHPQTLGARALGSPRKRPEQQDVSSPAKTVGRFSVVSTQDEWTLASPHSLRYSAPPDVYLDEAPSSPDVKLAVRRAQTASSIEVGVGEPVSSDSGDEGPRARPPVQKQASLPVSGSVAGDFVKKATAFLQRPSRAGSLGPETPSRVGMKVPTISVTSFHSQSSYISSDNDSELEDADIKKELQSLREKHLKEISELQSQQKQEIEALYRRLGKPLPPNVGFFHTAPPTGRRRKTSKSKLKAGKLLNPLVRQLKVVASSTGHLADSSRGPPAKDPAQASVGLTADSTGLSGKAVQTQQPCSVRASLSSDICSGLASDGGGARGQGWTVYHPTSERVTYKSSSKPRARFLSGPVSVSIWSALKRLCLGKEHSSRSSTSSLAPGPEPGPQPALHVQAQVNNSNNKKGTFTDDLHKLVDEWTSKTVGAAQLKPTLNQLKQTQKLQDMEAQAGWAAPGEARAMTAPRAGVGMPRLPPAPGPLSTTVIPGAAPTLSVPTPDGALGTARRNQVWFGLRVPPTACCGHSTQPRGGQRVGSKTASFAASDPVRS

With c1ccc(-c2cnc(Nc3ccc(OCCN4CCCC4)cc3)s2)cc1 the residual activity [1] was 80%, the residual activity [2] was 114% (inactive) and the residual activity [3] was 100%. For the same compound, the residual activity [4] was 32%, the residual activity [5] was 3% and the residual activity [6] was 1%. For the same compound, the residual activity [7] was 1%, the residual activity [8] was 70% and the residual activity [9] was 29%. The residual activity [10] was 100% and the residual activity [11] was 106%.

With O=c1cc(N2CCOCC2)oc2c1ccc1ccccc12 the residual activity [1] was 84%, the residual activity [2] was 103% (inactive) and the residual activity [3] was 92%. The residual activity [4] was 103%, the residual activity [5] was 95% and the residual activity [12] was 105%. It also gave a residual activity [13] of 85%, a residual activity [14] of 83% and a residual activity [15] of 89%. The residual activity [7] was 100%, the residual activity [8] was 92% and the residual activity [9] was 90%. The residual activity [10] was 95%, the residual activity [11] was 93% and the residual activity [16] was 107%.

Compound COc1cc2c(cc1OC)-c1n[nH]c(Nc3cccc(F)c3)c1C2 has a residual activity [1] of 46%, a residual activity [3] of 59% and a residual activity [4] of 17%. For the same compound, the residual activity [5] was 1%, the residual activity [12] was 73% and the residual activity [13] was 98%. For the same compound, the residual activity [14] was 64%, the residual activity [15] was 54% and the residual activity [6] was 0%. For the same compound, the residual activity [7] was 0%, the residual activity [8] was 44% and the residual activity [9] was 7%. For the same compound, the residual activity [10] was 110%, the residual activity [11] was 108% and the residual activity [16] was 107%.

Compound N#Cc1c(NC(=O)c2cccc3ccccc23)sc2c1CCCC2 has a residual activity [1] of 95%, a residual activity [3] of 84% and a residual activity [4] of 129%. For the same compound, the residual activity [14] was 91%, the residual activity [15] was 78% and the residual activity [7] was 94%.

In the case of CCCC(=O)Oc1ccc2[nH]c(C(=O)c3cc4ccccc4[nH]3)cc2c1, the residual activity [1] is reported as 75%, the residual activity [2] is reported as 102% (inactive) and the residual activity [3] is reported as 85%. For the same compound, the residual activity [4] was 104%, the residual activity [5] was 90% and the residual activity [12] was 89%. For the same compound, the residual activity [14] was 82%, the residual activity [15] was 93% and the residual activity [6] was 107%. The residual activity [7] was 89%, the residual activity [8] was 81% and the residual activity [9] was 94%. For the same compound, the residual activity [10] was 100%, the residual activity [11] was 95% and the residual activity [17] was 99%. It also gave a residual activity [16] of 79%.

In the case of O=C(O)/C=C/c1cc(Br)c(Br)c(Br)c1Br, the residual activity [1] is reported as 89%, the residual activity [2] is reported as 108% (inactive) and the residual activity [3] is reported as 94%. For the same compound, the residual activity [5] was 96%, the residual activity [18] was 108% and the residual activity [12] was 100%. For the same compound, the residual activity [13] was 75%, the residual activity [14] was 81% and the residual activity [15] was 49%. The residual activity [7] was 103%, the residual activity [9] was 82% and the residual activity [10] was 104%. For the same compound, the residual activity [11] was 70%.

CSc1nc(-c2ccc(F)cc2)c(-c2ccnc(NC(C)c3ccccc3)c2)[nH]1 (stereo not drawn) was tested, and the residual activity [2] was 96% (inactive), the residual activity [3] was 94% and the residual activity [4] was 99%. It also gave a residual activity [5] of 63%, a residual activity [12] of 84% and a residual activity [14] of 89%. For the same compound, the residual activity [15] was 65%, the residual activity [8] was 129% and the residual activity [9] was 100%. It also gave a residual activity [17] of 91% and a residual activity [16] of 84%.

In the case of N#C/C(=C\c1ccc(O)c(O)c1)C(=O)NCc1ccccc1, the residual activity [4] is reported as 104%, the residual activity [5] is reported as 73% and the residual activity [12] is reported as 89%. The residual activity [14] was 82%, the residual activity [7] was 100% and the residual activity [8] was 87%. For the same compound, the residual activity [9] was 104%.

Compound O=c1cc(N2CCOCC2)oc2c(-c3ccccc3)cccc12 has a residual activity [1] of 75%, a residual activity [14] of 68% and a residual activity [15] of 69%. It also gave a residual activity [10] of 24% and a residual activity [11] of 27%.

Fc1ccc(-c2nc3n(c2-c2ccncc2)CCS3)cc1 gave a residual activity [1] of 97%, a residual activity [4] of 131% and a residual activity [5] of 91%. The residual activity [18] was 127%, the residual activity [14] was 64% and the residual activity [15] was 28%. For the same compound, the residual activity [11] was 87%.

Work on O=C(Nc1ccc(Cl)cc1)c1ccccc1NCc1ccncc1 yielded a residual activity [4] of 117%, a residual activity [5] of 75% and a residual activity [14] of 41%. For the same compound, the residual activity [15] was 9%, the residual activity [6] was 17% and the residual activity [7] was -1%. The residual activity [8] was 78% and the residual activity [16] was 69%.

In the case of Cc1cc(C)c(/C=C2\C(=O)Nc3ccccc32)[nH]1, the residual activity [1] is reported as 82%, the residual activity [15] is reported as 103% and the residual activity [6] is reported as 11%. The residual activity [7] was 1% and the residual activity [19] was 105%.

In the case of CCCCc1c(-c2ccc(OC)cc2)[nH]c2nccnc12, the residual activity [4] is reported as 51%, the residual activity [5] is reported as 69% and the residual activity [18] is reported as 111%. The residual activity [8] was 61%, the residual activity [9] was 41% and the residual activity [17] was 108%.

For COc1ccc(Cl)cc1NC(=O)Nc1cc(C)nc2ccccc12, the residual activity [2] was 94% (inactive), the residual activity [3] was 78% and the residual activity [12] was 88%. It also gave a residual activity [13] of 87% and a residual activity [14] of 79%.

Work on Nc1n[nH]c2nc3ccccc3nc12 yielded a residual activity [1] of 94%, a residual activity [12] of 99% and a residual activity [13] of 94%. It also gave a residual activity [14] of 93%, a residual activity [15] of 69% and a residual activity [9] of 83%. The residual activity [10] was 80% and the residual activity [11] was 84%.

With Nc1ncnc2[nH]nc(Nc3ccc(F)cc3)c12 the residual activity [2] was 101% (inactive), the residual activity [4] was 93% and the residual activity [5] was 21%. The residual activity [18] was 99%, the residual activity [12] was 116% and the residual activity [13] was 107%. The residual activity [14] was 56%, the residual activity [15] was 16% and the residual activity [6] was 106%. For the same compound, the residual activity [7] was 106%, the residual activity [8] was 100% and the residual activity [9] was 54%. It also gave a residual activity [10] of 98%, a residual activity [11] of 90% and a residual activity [17] of 91%. It also gave a residual activity [16] of 95%.
